Reference: PubChem BioAssay AID504652 (National Center for Advancing Translational Sciences (NCATS), 2011)
“And” between values parts separate entries of the source, which are not always exact repeats. Equal values may be shown once. The whole screen tested about 360,000 compounds, of which about 11,000 (3.1%) were called active. No stated cut-off is given here; in the data, active means activity change below about -30%; inactive means the rest. Shown is part of a subset that was picked to be rich in actives. A structure can be active in one record and inactive in another.
On the % scale 0 is the no-effect control and ±100 the full control effect.

What follows are compounds tested against D(1A) dopamine receptor (Homo sapiens) (UniProt P21728) (assay: Antagonist of Human D 1 Dopamine Receptor: qHTS). Conditions: HEK293 TREx D1 cells, calcium flux, dopamine EC80; at 10 µM; stronger effect = lower value.
Sequence of D(1A) dopamine receptor (Homo sapiens) (P21728 whole entry, looked up): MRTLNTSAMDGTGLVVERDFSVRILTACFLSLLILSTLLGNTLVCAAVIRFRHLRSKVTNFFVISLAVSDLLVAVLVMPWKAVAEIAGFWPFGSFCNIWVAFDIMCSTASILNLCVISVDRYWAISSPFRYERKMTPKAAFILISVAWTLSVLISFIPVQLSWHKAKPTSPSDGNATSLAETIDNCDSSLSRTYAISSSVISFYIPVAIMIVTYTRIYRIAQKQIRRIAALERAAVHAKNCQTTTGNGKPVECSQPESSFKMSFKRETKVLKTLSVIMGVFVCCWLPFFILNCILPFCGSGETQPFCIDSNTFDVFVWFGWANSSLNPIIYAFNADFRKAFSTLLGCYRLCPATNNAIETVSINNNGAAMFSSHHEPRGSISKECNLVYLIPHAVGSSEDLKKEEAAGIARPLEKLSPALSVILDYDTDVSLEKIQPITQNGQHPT
Method in brief: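 Compound effects on dopamine-evoked calcium signalling were measured in tetracycline-induced HEK293 Trex D1 cells. Dopamine at EC80 followed a 180 s compound pre-read, and fluorescence was tracked kinetically for 180 s more.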
With `Cc1cc(C)c2nc(NC(=O)C3CCCO3)sc2c1` (stereo not drawn) the activity change, negative = inhibition was -5.2% (inactive). `CCOc1ccccc1N(C)C(=O)c1cc2c(s1)-c1ccccc1OC2` was tested, and the activity change, negative = inhibition was 7.49% (inactive). With `Cc1ccc(CN2CCC(CNC(=O)c3cnn(-c4ccc(C)cc4)c3C3CCN(C(=O)OC(C)(C)C)CC3)CC2)cc1` the activity change, negative = inhibition was 1.49% (inactive). For `CCc1ccc(NC(=O)CN2C(=O)C(c3ccccc3)=NC23CCCCCC3)cc1`, the activity change, negative = inhibition was -6.53% (inactive). `Fc1ccc(Cn2nnnc2C(c2cccs2)N2CCCCCC2)cc1` (stereo not drawn) was tested, and the activity change, negative = inhibition was -36.7% (active). In the case of `Cc1ccc(Cl)c(OCC(=O)N(C)CC(=O)Nc2ccc(N3CCOCC3)cc2)c1`, the activity change, negative = inhibition was -14.5% (inactive). With `CCOC(=O)[C@@H]1[C@H]2COc3cc(OC)ccc3[C@H]2N2C(=O)N(c3ccc(F)cc3)C(=O)[C@]12C` the activity change, negative = inhibition was -0.628% (inactive). In the case of `COc1ccc(C2CC(=O)NC(=O)C2)cc1`, the activity change, negative = inhibition was 6.98% (inactive). `Cc1[nH]n(C)c(=O)c1N=Nc1ccc(S(C)(=O)=O)cc1` was tested, and the activity change, negative = inhibition was -33.8% (active). In the case of `CCCCN(CC)CCCNC(=O)c1nn(C)c2c1CSc1ccccc1-2`, the activity change, negative = inhibition was 13% (inactive). With `CCOC(=O)Cn1c(=O)n(C2CCCCC2)c2nc(-c3cccc(OC)c3)nc(C(N)=O)c21` the activity change, negative = inhibition was 8.07% (inactive). For `Cc1ccc(NS(=O)(=O)c2ccc(C(=O)NCCCN3CCOCC3)cc2)cc1`, the activity change, negative = inhibition was 26.5% (inactive). With `CCC(=O)N1CCc2cc(S(=O)(=O)NC(Cc3ccccc3)C(=O)NCc3ccccc3)ccc21` (stereo not drawn) the activity change, negative = inhibition was -62% (active). `COc1ccc(C(=O)NC2CC2)cc1OC1CCN(C/C=C/c2ccccc2)CC1` was tested, and the activity change, negative = inhibition was -56.2% (active). `Cc1ccc(S(=O)(=O)N(CC(=O)NCc2ccco2)c2ccccc2C)cc1` was tested, and the activity change, negative = inhibition was -44.4% (active). With `COc1cc(Cl)c(S(=O)(=O)N2CCN(Cc3ccc4c(c3)OCO4)CC2)cc1Cl` the activity change, negative = inhibition was 4.53% (inactive). `Cc1ccccc1CN1C(=O)c2ccccc2Sc2ccc(C(=O)NCCCN3CCOCC3)cc21` was tested, and the activity change, negative = inhibition was -9.56% (inactive) and -12% (inactive). `COC(=O)CC1=NN(c2nc(C)cc(C)n2)C(=O)C1` was tested, and the activity change, negative = inhibition was 3.03% (inactive). For `Cc1cc(C)cc(NS(=O)(=O)c2ccc(-c3cc(C)no3)s2)c1`, the activity change, negative = inhibition was -9.8% (inactive). `CCOc1ncccc1C(=O)NCCc1ccc(OC)cc1` was tested, and the activity change, negative = inhibition was 8.92% (inactive). `COc1ccc(CNc2nc(-c3ccc(Cl)cc3)cc(C(F)(F)F)n2)cc1` was tested, and the activity change, negative = inhibition was -13.9% (inactive). `CSc1ccc(CCNC(=O)c2cc(C)nc3c2c(C)nn3-c2cccc(F)c2)cc1` was tested, and the activity change, negative = inhibition was -11.8% (inactive). `O=C(O)c1ccc(/C=C2\SC(=S)N(NC(=O)c3ccc(Br)cc3)C2=O)cc1` was tested, and the activity change, negative = inhibition was -2.74% (inactive). With `CCN(CCCNC(=O)c1cc2cc3cc(OC)ccc3nc2s1)c1ccccc1` the activity change, negative = inhibition was -2.73% (inactive). `O=[N+]([O-])c1cc(-c2nc(-c3ccccc3)no2)ccc1NCc1ccco1` was tested, and the activity change, negative = inhibition was -9.94% (inactive). For `O=C(COc1ccccc1)N1CCN=C1SCc1cccc(F)c1`, the activity change, negative = inhibition was -31.4% (active). `CCOc1cccc(OCCCOc2cccc3cccnc23)c1` was tested, and the activity change, negative = inhibition was 7.73% (inactive). With `COc1ccccc1NC(=O)c1oc2ccccc2c1NC(=O)COc1ccccc1OC` the activity change, negative = inhibition was -10.7% (inactive). With `O=C(CN1C(=O)COc2ccccc21)NCCN1CCc2ccccc2C1` the activity change, negative = inhibition was -39.4% (active). In the case of `CCOc1ccccc1CNCc1c(C(=O)O)c(C)n(Cc2ccc(C)cc2)c1C`, the activity change, negative = inhibition was 0.5% (inactive). For `CC(=O)Nc1ccc(NC(=O)CCCc2nc(-c3ccc(C(C)(C)C)cc3)no2)cc1`, the activity change, negative = inhibition was 2.77% (inactive). In the case of `CCOC(=O)c1cc2c(=O)n3ccccc3nc2n(Cc2ccco2)c1=NC(=O)c1ccc(F)cc1`, the activity change, negative = inhibition was -29.5% (inactive). `CC1=NNC(=O)C1CCC(=O)N/N=C\c1ccc(Cl)c(Cl)c1` (stereo not drawn) was tested, and the activity change, negative = inhibition was 6.69% (inactive). `O=c1cc(COc2cccc(C(F)(F)F)c2)nc2sc3c(n12)CCCC3` was tested, and the activity change, negative = inhibition was -4.09% (inactive). `Cc1cc(C)cc(NC(=O)CCS(=O)(=O)c2cc3c4c(c2)CCN4C(=O)CC3)c1` was tested, and the activity change, negative = inhibition was 20.6% (inactive). For `CC(=O)N1CCCc2ccc(NS(=O)(=O)c3ccc(F)cc3F)cc21`, the activity change, negative = inhibition was 8.04% (inactive). `O=C(CN1C(=O)NC2(CCCC2)C1=O)OCCOc1ccc(F)cc1` was tested, and the activity change, negative = inhibition was -6.87% (inactive). With `COc1ccc(C(=O)COC(=O)c2ccc([N+](=O)[O-])s2)cc1OC` the activity change, negative = inhibition was 3.97% (inactive). With `Cc1nn(C(=O)c2c(F)cccc2F)c(C)c1S(=O)(=O)N1CCOCC1` the activity change, negative = inhibition was 10.5% (inactive). With `CN(CC1CCCO1)S(=O)(=O)c1ccc(C(=O)Nc2ccc([N+](=O)[O-])cc2)cc1` (stereo not drawn) the activity change, negative = inhibition was -32.3% (active). For `Cc1cc(OCCN2CCCC2)ccc1C(C)C`, the activity change, negative = inhibition was -30% (active). For `CCOc1ccc(-c2n[nH]c3c2C(c2ccccc2OC)N(c2ccc(Br)cc2)C3=O)cc1` (stereo not drawn), the activity change, negative = inhibition was 9.65% (inactive). For `COc1cccc2[nH]c(C(=O)NCCc3ccccc3)cc12`, the activity change, negative = inhibition was -6.46% (inactive). In the case of `COc1cccc(N2CCN(C(=O)C3CCCN(S(=O)(=O)c4cnc[nH]4)C3)CC2)c1` (stereo not drawn), the activity change, negative = inhibition was -10% (inactive). In the case of `CCOC(=O)C(Cc1ccccc1)NC(=O)CCc1c(C)nc2c(c(C)nn2-c2ccc(C)c(C)c2)c1C` (stereo not drawn), the activity change, negative = inhibition was -20.6% (inactive). For `CC(=O)N1CCCc2cc(S(=O)(=O)N3CCCC(C(=O)N4CCN(c5cccc(Cl)c5)CC4)C3)ccc21` (stereo not drawn), the activity change, negative = inhibition was -14.3% (inactive) and -32% (active). In the case of `CCOC(=O)C1CCCN(C(=O)c2ccc(C)c(S(=O)(=O)N3CCCCC3)c2)C1` (stereo not drawn), the activity change, negative = inhibition was -1.15% (inactive). In the case of `Cc1ccc(NC(=O)CSc2nc3ccccc3c3nc(CCn4cncc4C)nn23)cc1F`, the activity change, negative = inhibition was -2.83% (inactive). In the case of `O=C(Nc1ccc2nc(SCC(=O)N3CCCc4ccccc43)sc2c1)c1ccc(Cl)cc1`, the activity change, negative = inhibition was -13.6% (inactive). For `O=C(O)C1CCN(S(=O)(=O)N2CCOCC2)CC1`, the activity change, negative = inhibition was 0.172% (inactive). With `c1ccc(-n2ncc3c2ncn2c(C4CCCCC4)nnc32)cc1` the activity change, negative = inhibition was -30.2% (active). `CC(C)C[C@H](CO)Nc1nc(N(C)c2cccc(Cl)c2)c2ncn(C(C)C)c2n1` was tested, and the activity change, negative = inhibition was -34% (active). In the case of `O=C(CSc1n[nH]c(-c2cccnc2)n1)Nc1ccc(Cl)cc1`, the activity change, negative = inhibition was 24.7% (inactive).
